Results: PubChem BioAssay AID1159580 (chemical genetic matrix, 2015)
Values joined by “and” are separate entries in the source; they are usually repeats but may differ in a detail not shown here. Equal values may be shown once. The whole screen tested about 5,500 compounds, of which about 2,000 (36%) were called active. Not shown: some 18% with an inconclusive outcome. Cut-off read from the data, not from the text of the source: active = normalized growth mostly below about 0.91 (no sharp cut-off); inconclusive = no clear call, values can overlap the other calls; inactive = mostly above about 0.92. The list shows a part of the results.

Test: chemical genetic growth profiling, strain panel (AID 1159580);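 note: tested at 20 µM; growth read once vehicle control cultures reached saturation at 30 °C; 1 = growth at the plate median or of vehicle wells; lower values mean less growth of the strain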
Conditions: S. cerevisiae deletion strains, growth OD

Measured: normalized growth

CC(C)[C@@H]1CC[C@@H](C)CC1=O
inactive: locus YAL013W, strain DEP1, hits give low values 1.01 | locus YAL021C, strain ccr4, hits give low values 0.945 | locus YAL026C, strain drs2, hits give low values 1.01 | locus YAL030W, strain snc1, hits give low values 0.998 | locus YBL061C, strain skt5, hits give low values 0.993 | locus YBR009C, strain hhf1, hits give low values 0.981 | locus YBR021W, strain FUR4, hits give low values 0.98 | locus YBR023C, strain chs3, hits give low values 0.993 | locus YBR171W, strain sec66, hits give low values 0.986 | locus YBR229C, strain ROT2, hits give low values 1.01 | locus YBR231C, strain swc5, hits give low values 0.988 | locus YBR279W, strain paf1, hits give low values 0.994 | locus YCL011C, strain gbp2, hits give low values 0.967 | locus YCL016C, strain dcc1, hits give low values 0.978 | locus YCL029C, strain bik1, hits give low values 1.01 | locus YCL061C, strain MRC1, hits give low values 0.997 | locus YCL069W, strain vba3, hits give low values 0.99 | locus YCR088W, strain abp1, hits give low values 0.997 | locus YDL005C, strain med2, hits give low values 0.998 | locus YDL035C, strain GPR1, hits give low values 1.02 | locus YDL040C, strain nat1, hits give low values 1 | locus YDL074C, strain BRE1, hits give low values 1.02 | locus YDL101C, strain DUN1, hits give low values 1.02 | locus YDL134C, strain PPH21, hits give low values 1.02 | locus YDL185W, strain tfp1, hits give low values 1.01 | locus YDL192W, strain arf1, hits give low values 1.02 | locus YDR001C, strain nth1, hits give low values 1.01 | locus YDR069C, strain doa4, hits give low values 1.01 | locus YDR101C, strain arx1, hits give low values 1.01 | locus YDR137W, strain rgp1, hits give low values 1 | locus YDR150W, strain NUM1, hits give low values 1.02 | locus YDR159W, strain sac3, hits give low values 0.996 | locus YDR162C, strain NBP2, hits give low values 1.04 | locus YDR195W, strain ref2 0.976 | locus YDR297W, strain sur2, hits give low values 0.987 | locus YDR318W, strain mcm21, hits give low values 0.998 | locus YDR334W, strain swr1, hits give low values 0.993 | locus YDR335W, strain msn5, hits give low values 0.987 | locus YDR388W, hits give low values 1 | locus YDR392W, strain spt3, hits give low values 0.963 | locus YDR502C, strain sam2, hits give low values 1.01 | locus YEL003W, strain gim4, hits give low values 0.995 | locus YEL037C, strain rad23, hits give low values 0.982 | locus YEL061C, strain CIN8 (second series), hits give low values 0.989 | locus YEL061C, strain CIN8, hits give low values 1 | locus YER015W, strain faa2, hits give low values 0.984 | locus YER016W, strain bim1, hits give low values 0.991 | locus YER110C, hits give low values 1.01 | locus YER111C, strain swi4, hits give low values 1 | locus YER155C, strain BEM2 (second series), hits give low values 0.99 | locus YER155C, strain BEM2, hits give low values 0.998 | locus YER167W, strain BCK2, hits give low values 1.02 | locus YFR010W, strain ubp6, hits give low values 0.996 | locus YGL078C, strain dbp3, hits give low values 1 | locus YGL086W, strain mad1, hits give low values 1.01 | locus YGL167C, strain pmr1, hits give low values 0.992 | locus YGL173C, strain kem1, hits give low values 0.999 | locus YGL227W, strain vid30, hits give low values 1 | locus YGL240W, strain doc1, hits give low values 1 | locus YGL248W, strain PDE1, hits give low values 1.02 | locus YGL253W, strain hxk2, hits give low values 0.992 | locus YGR078C, strain PAC10, hits give low values 1.02 | locus YGR135W, strain pre9, hits give low values 1.01 | locus YGR229C, strain SMI1, hits give low values 1.05 | locus YGR252W, strain gcn5, hits give low values 1.03 | locus YHR013C, strain ard1, hits give low values 0.979 | locus YHR027C, strain rpn1, hits give low values 1 | locus YHR030C, strain SLT2, hits give low values 1.01 and 0.977 | locus YHR079C, strain IRE1 (second series), hits give low values 0.995 | locus YHR079C, strain IRE1, hits give low values 0.976 | locus YHR094C, strain hxt1, hits give low values 1.02 | locus YHR129C, strain ARP1, hits give low values 1.01 | locus YHR142W, strain chs7, hits give low values 0.968 | locus YHR200W, strain rpn10, hits give low values 1.01 | locus YIL066C, strain RNR3, hits give low values 1.04 | locus YIL073C, strain SPO22, hits give low values 1.06 | locus YIL125W, strain kgd1, hits give low values 1.02 | locus YIR030C, strain dcg1, hits give low values 1.01 | locus YJL092W, strain hpr5, hits give low values 0.989 | locus YJL095W, strain BCK1 (second series), hits give low values 0.978 | locus YJL095W, strain BCK1, hits give low values 1.06 and 0.982 | locus YJL115W, strain asf1, hits give low values 0.991 | locus YJL129C, strain trk1, hits give low values 1.01 | locus YJL134W, strain LCB3, hits give low values 1.01 | locus YJL154C, strain vps35, hits give low values 0.989 | locus YJL164C, strain tpk1, hits give low values 0.961 | locus YJL166W, strain qcr8, hits give low values 0.995 | locus YJL168C, strain set2, hits give low values 0.996 | locus YJL187C, strain SWE1 (second series), hits give low values 1.03 | locus YJL187C, strain SWE1, hits give low values 0.99 | locus YJR043C, strain POL32, hits give low values 1.02
